The source made the active and inactive calls. Rule for the calls: active = hit-call score of the fitted dose curve at least 0.9, where 1 is the maximum; inactive = score below 0.9.
How the values were obtained:
Conditions in all cases: mRNA level, 48 h; actives raise or lower the signal
[1] = read-out: Apoptosis regulator Bcl-2 (Homo sapiens) (UniProt P10415); assay: LTEA_HepaRG_BCL2: Life Technologies and Expression Analysis (LTEA) Assay for Bcl-2 gene using HepaRG (AID 2283475)
Method in brief: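 Differentiated HepaRG cells in serum-free induction medium were exposed for 48 h to eight half-log concentrations up to 100 uM in 0.5% DMSO, in duplicate. BCL2 mRNA was quantified by TaqMan qRT-PCR normalised to ACTB, GAPDH and POLR2A, with bidirectional fitting versus DMSO.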

[2] = read-out: Bcl-2 (BID) gene, BID (gene 637); assay: LTEA_HepaRG_BID: Life Technologies and Expression Analysis (LTEA) Assay for Bcl-2 (BID) gene using HepaRG (AID 2283476)
Method in brief: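 Differentiated HepaRG cells in serum-free induction medium were exposed in duplicate for 48 h to eight half-log concentrations up to 100 uM in 0.5% DMSO. BID mRNA was quantified by qRT-PCR, normalized to ACTB, GAPDH and POLR2A.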

Caspase-3 (Homo sapiens) = Caspase-3 (Homo sapiens) (UniProt P42574); assay: LTEA_HepaRG_CASP3: Life Technologies and Expression Analysis (LTEA) Assay for cysteine-aspartic acid protease (CASP3) using HepaRG (AID 2283477)
Sequence of Caspase-3 (Homo sapiens) (P42574 whole entry, looked up): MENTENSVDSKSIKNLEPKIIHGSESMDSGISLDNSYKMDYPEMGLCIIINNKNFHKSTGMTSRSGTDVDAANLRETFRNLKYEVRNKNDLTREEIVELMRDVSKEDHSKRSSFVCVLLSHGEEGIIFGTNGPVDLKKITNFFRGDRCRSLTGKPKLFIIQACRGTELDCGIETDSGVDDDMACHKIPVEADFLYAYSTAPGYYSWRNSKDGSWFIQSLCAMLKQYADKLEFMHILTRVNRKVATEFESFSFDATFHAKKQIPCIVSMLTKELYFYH
Method in brief: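 Read-out is CASP3 mRNA level by TaqMan qRT-PCR in human HepaRG cells after 48 h chemical exposure. Eight half-log concentrations topping at 100 uM were tested in 0.5% DMSO; gain or loss was fitted relative to DMSO.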

[3] = read-out: Cytochrome P450 (CYP1A2), CYP1A2 (gene 1544); assay: LTEA_HepaRG_CYP1A2: Life Technologies and Expression Analysis (LTEA) Assay for Cytochrome P450 (CYP1A2) using HepaRG (AID 2283479)
Method in brief: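 CYP1A2 transcript induction or loss, quantified by Fluidigm qRT-PCR against three housekeeping genes, was fitted bidirectionally against 0.5% DMSO controls. Human HepaRG cells received eight half-log concentrations from 100 uM over 48 h.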

[4] = read-out: cysteine-aspartic acid protease (CASP8), CASP8 (gene 841); assay: LTEA_HepaRG_CASP8: Life Technologies and Expression Analysis (LTEA) Assay for cysteine-aspartic acid protease (CASP8) using HepaRG (AID 2283480)
Method in brief: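 HepaRG, 48 h exposure, duplicate wells; 8 conc, half-log from 100 uM, 0.5% DMSO. Serum-free induction medium. CASP8 mRNA by TaqMan qRT-PCR, norm. ACTB/GAPDH/POLR2A; gain/loss fitted vs DMSO.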

[5] = read-out: Cytochrome P450 (CYP2B6), CYP2B6 (gene 1555); assay: LTEA_HepaRG_CYP2B6: Life Technologies and Expression Analysis (LTEA) Assay for Cytochrome P450 (CYP2B6) using HepaRG (AID 2283481)
Method in brief: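 HepaRG cells plated 48 h, switched to serum-free induction medium, then dosed 48 h (8 points, half-log from 100 uM, 0.5% DMSO). RNA isolated; CYP2B6 expression measured by qRT-PCR; gain or loss fitted relative to DMSO.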

[6] = read-out: Cytochrome P450 2C19 (Homo sapiens) (UniProt P33261); assay: LTEA_HepaRG_CYP2C19: Life Technologies and Expression Analysis (LTEA) Assay for CYP2C19 using HepaRG (AID 2283482)
Method in brief: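 Transcript levels of CYP2C19 were quantified by qRT-PCR after HepaRG cells were treated for 48 hours with test chemicals up to 100 uM (eight half-log concentrations, 0.5% DMSO vehicle). Gain or loss of signal was fitted relative to DMSO.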

CYP2C8 (gene 1558) = assay: LTEA_HepaRG_CYP2C8: Life Technologies and Expression Analysis (LTEA) Assay for CYP2C8 using HepaRG (AID 2283483)
Method in brief: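 CYP2C8 mRNA induction or loss, by qRT-PCR normalized to ACTB/GAPDH/POLR2A, is read in HepaRG cells after 48 h treatment. Concentrations run from 100 uM down in half-log dilutions, with 0.5% DMSO as vehicle and baseline.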

CYP2C9 (gene 1559) = assay: LTEA_HepaRG_CYP2C9: Life Technologies and Expression Analysis (LTEA) Assay for CYP2C9 using HepaRG (AID 2283484)
Method in brief: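 Cells plated 48 h, switched to serum-free induction medium, then treated in duplicate for 48 h at eight concentrations (max 100 uM, 0.5% DMSO). RNA then analysed by qRT-PCR for CYP2C9; curves fitted in both directions relative to DMSO.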

[7] = read-out: Cytochrome P450 (CYP24A1), CYP24A1 (gene 1591); assay: LTEA_HepaRG_CYP24A1: Life Technologies and Expression Analysis (LTEA) Assay for Cytochrome P450 (CYP24A1) using HepaRG (AID 2283478)
Method in brief: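 HepaRG, 48 h chemical exposure, 8-pt half-log CRC from 100 uM, 0.5% DMSO vehicle, duplicates. Endpoint: CYP24A1 mRNA by Fluidigm TaqMan qRT-PCR, normalized ACTB/GAPDH/POLR2A; gain/loss fit vs DMSO.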

Measured: AC50

Sequence of Cytochrome P450 2C19 (Homo sapiens) (P33261 whole entry, looked up): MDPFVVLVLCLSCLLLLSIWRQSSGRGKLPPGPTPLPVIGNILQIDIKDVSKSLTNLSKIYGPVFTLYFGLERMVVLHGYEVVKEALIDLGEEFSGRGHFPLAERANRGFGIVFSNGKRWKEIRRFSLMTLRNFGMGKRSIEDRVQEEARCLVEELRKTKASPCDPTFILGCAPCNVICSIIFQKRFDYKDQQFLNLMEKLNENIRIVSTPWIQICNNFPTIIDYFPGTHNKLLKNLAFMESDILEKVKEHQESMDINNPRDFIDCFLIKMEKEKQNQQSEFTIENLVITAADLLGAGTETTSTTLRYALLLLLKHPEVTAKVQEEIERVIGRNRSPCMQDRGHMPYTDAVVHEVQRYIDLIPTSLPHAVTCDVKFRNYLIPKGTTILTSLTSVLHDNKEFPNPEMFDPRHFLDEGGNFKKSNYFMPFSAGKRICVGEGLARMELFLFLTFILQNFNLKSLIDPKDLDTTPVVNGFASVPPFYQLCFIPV
Sequence of Apoptosis regulator Bcl-2 (Homo sapiens) (P10415 whole entry, looked up): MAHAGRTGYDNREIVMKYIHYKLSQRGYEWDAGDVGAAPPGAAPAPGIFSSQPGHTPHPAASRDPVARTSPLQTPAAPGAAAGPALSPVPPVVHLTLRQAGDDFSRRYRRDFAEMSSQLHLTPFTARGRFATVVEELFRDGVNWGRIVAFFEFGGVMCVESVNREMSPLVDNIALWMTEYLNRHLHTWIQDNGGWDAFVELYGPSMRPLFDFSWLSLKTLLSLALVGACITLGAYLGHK

C[C@]12CCC(=O)C=C1CC[C@@H]1[C@@H]2CC[C@]2(C)C(=O)CC[C@@H]12
active: [2] 50 µM | [3] 50 µM | [6] 10.4 µM
not listed: [7]
inactive: all other assays above

ClC(Cl)=C(c1ccc(Cl)cc1)c1ccc(Cl)cc1
active: [5] 1.59 µM | [6] 7.61 µM
not listed: CYP2C8 (gene 1558) | [7]
inactive: all other assays above

O=C(N[C@H]1CN2CCC1CC2)c1cc2ccoc2cn1
active: [3] 50 µM | [5] 50 µM
not listed: Caspase-3 (Homo sapiens)
inactive: all other assays above

Nc1ccc(-c2ccc(N)cc2)cc1
active: [5] 50 µM
not listed: CYP2C8 (gene 1558)
inactive: all other assays above

C1CC2OC2CC1C1CO1 (stereo not given)
active: [5] 7.5 µM
not listed: CYP2C8 (gene 1558) | [7]
inactive: all other assays above

Oc1ccc(C(c2ccc(O)cc2)(C(F)(F)F)C(F)(F)F)cc1
active: [5] 92 µM | [6] 85.8 µM
not listed: Caspase-3 (Homo sapiens) | CYP2C8 (gene 1558)
inactive: all other assays above

Cc1ccccc1[N+](=O)[O-]
active: [5] 13.9 µM
not listed: CYP2C8 (gene 1558) | [7]
inactive: all other assays above

COS(=O)(=O)OC
active: [3] 31 µM
inactive: all other assays above

Nn1cnnc1
not listed: Caspase-3 (Homo sapiens)
inactive: all other assays above

NS(=O)(=O)C(F)(F)C(F)(F)C(F)(F)C(F)(F)C(F)(F)C(F)(F)C(F)(F)C(F)(F)F
inactive: [2]
active: [1] 2.79 µM | Caspase-3 (Homo sapiens) 3.73 µM | [3] 5 µM | [4] 12.9 µM | [5] 9.56 µM | [6] 9.68 µM | CYP2C8 (gene 1558) 11.1 µM | CYP2C9 (gene 1559) 12.7 µM

CN(C)CCO
not listed: CYP2C8 (gene 1558) | [7]
inactive: all other assays above

Cc1cccc([N+](=O)[O-])c1
active: [5] 8.74 µM
not listed: Caspase-3 (Homo sapiens) | CYP2C8 (gene 1558)
inactive: all other assays above

CCOC(=O)C(O)(c1ccc(Cl)cc1)c1ccc(Cl)cc1
active: [3] 66.5 µM | [5] 69.1 µM
not listed: CYP2C8 (gene 1558) | [7]
inactive: all other assays above

O=C(NC(=O)c1c(F)cccc1F)Nc1cc(Cl)c(OC(F)(F)C(F)F)c(Cl)c1
active: [3] 3.63 µM
inactive: all other assays above

CCCN(CCC)N=O
active: [5] 11 µM
not listed: Caspase-3 (Homo sapiens)
inactive: all other assays above
